# Reference: PubChem BioAssay (NCATS)
# Results filed as inconclusive are left out. Entries that show only a call come without a potency. Calls of active or inactive are those of the source. Unless noted, the call rests on the fitted dose curve; in most records, active means well fitted curve in the direction sought with a large enough effect; inconclusive means small, poorly fitted or top-dose-only effect, or another doubt; inactive means no such curve, though single readings can be large; an effect the other way counts as inactive or inconclusive.
# How the values were obtained:
# [1] = qHTS assay for measurement of the activity of small molecule inhibitors on Zika virus induced Caspase-3 activity in human iPSC derived neural progenitor cells (hNPCs) (AID 1224857); further: nearly all actives have a fitted effect of over 65% in size
# In short: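 Zika virus (2 FFU/cell) infection of human iPSC-derived NPCs, 6 h, following 1 h compound preincubation. Read-out: Caspase-Glo 3/7 luminescence.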
# [2] = qHTS assay for measurement of the activity of small molecule inhibitors on Zika virus induced Caspase-3 activity in human astrocytoma cells (AID 1224859)
# In short: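 Caspase activation in ZIKV-infected SNB-19 cells (2 FFU/cell, 6 h) measured by Caspase-Glo 3/7 luminescence after 30 min RT; compound pre-incubated 1 h; normalised to uninfected and infected controls.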
# [3] = qHTS assay to identify small molecule inhibitors of chordoma cells - UCH-1 (AID 1259355); further: nearly all actives have a fitted effect of over 55% in size; further: potency means the concentration at half of the fitted maximal effect
# In short: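 Luminescent ATP read-out (CellTiter-Glo, 30min at room temperature) measured viability of UCH-1 cells exposed for 48hr to test drugs at 15 concentrations, co-dosed with a five-agent combination of auranofin, camptothecin, doxorubicin, rubitecan and topotecan.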
# [4] = qHTS assay to identify small molecule inhibitors of chordoma cells - UCH-2 (AID 1259356); further: potency means the concentration at half of the fitted maximal effect
# [5] = P-glycoprotein substrates identified in KB-3-1 adenocarcinoma cell line, qHTS therapeutic library screen (AID 1346986); conditions: outcome: dose series up to 44.5 µM; further: nearly all actives have a fitted effect of over 60% in size
# In short: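 Resistance attributable to P-gp was assessed by comparing AC50 in KB-8-5-11 with parental KB-3-1 and by tariquidar reversal. Cells were exposed 72 h and viability read by CellTiter-Glo.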
# [6] = P-glycoprotein substrates identified in KB-8-5-11 adenocarcinoma cell line, qHTS therapeutic library screen (AID 1346987); further: nearly all actives have a fitted effect of over 65% in size; further: potency means the concentration at half of the fitted maximal effect
# In short: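 KB-8-5-11, a colchicine-selected P-gp-overexpressing KB-3-1 subline, was grown without colchicine for the assay. Cells were seeded at 500 cells/well, dosed in concentration-response and incubated 72 h at 37 degree C, 5% CO2. Viability was read by CellTiter-Glo luminescence.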
# [7] = Natriuretic polypeptide receptor (hNpr1) antagonism - Pilot counterscreen GloSensor control cell line (AID 1347045; calls by dose curve; further: potency means the concentration at half of the fitted maximal effect)
# In short: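 HEK293 cGMP GloSensor cells preloaded 2 h with 2% GloSensor reagent, then compound 30 min before baseline luminescence read. Stimulated with 50 uM sodium nitroprusside, 20 min at room temperature, then read again; counterscreen for Npr1 antagonism.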
# [8] = biological target: Atrial natriuretic peptide receptor 1 (Homo sapiens) (UniProt P16066); test: Natriuretic polypeptide receptor (hNpr1) antagonism - Pilot screen (AID 1347049; calls by dose curve;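 further: agonist-evoked cGMP luminescence read 20 min after hNppA addition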)
# Chain of Atrial natriuretic peptide receptor 1 (Homo sapiens) (P16066 whole entry, looked up): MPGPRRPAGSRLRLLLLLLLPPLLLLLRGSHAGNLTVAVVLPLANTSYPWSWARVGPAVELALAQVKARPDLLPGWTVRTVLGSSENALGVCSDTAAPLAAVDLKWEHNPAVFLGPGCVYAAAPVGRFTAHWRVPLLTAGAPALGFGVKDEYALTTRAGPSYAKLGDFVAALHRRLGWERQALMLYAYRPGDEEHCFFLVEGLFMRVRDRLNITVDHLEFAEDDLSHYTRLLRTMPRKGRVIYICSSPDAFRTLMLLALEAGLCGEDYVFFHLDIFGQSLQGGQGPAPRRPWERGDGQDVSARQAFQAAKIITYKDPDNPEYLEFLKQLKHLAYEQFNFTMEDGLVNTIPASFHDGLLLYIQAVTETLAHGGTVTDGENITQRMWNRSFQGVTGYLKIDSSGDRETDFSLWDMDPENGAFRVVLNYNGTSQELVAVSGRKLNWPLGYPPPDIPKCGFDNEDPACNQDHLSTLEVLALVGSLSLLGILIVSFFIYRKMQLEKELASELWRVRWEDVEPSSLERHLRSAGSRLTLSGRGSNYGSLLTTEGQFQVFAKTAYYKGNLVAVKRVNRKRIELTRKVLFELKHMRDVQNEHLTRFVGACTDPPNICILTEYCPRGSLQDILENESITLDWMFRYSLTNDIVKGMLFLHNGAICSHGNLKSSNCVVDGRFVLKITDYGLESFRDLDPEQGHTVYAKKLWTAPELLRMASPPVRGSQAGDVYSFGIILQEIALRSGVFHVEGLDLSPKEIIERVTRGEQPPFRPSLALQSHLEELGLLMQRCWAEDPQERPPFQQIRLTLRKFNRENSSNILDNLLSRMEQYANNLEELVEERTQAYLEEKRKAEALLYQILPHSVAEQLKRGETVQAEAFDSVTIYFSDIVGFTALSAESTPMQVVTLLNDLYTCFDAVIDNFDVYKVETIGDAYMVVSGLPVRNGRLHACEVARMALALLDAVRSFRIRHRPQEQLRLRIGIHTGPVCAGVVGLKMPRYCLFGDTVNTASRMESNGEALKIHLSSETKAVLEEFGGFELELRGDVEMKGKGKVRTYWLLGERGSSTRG
# In short: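 HEK293 cells co-expressing hNpr1 and the GloSensor pGS-40F cGMP luciferase sensor were preloaded with 2% GloSensor reagent for 2 h. Compounds were added for 30 min at room temperature, then cells were stimulated with 0.1 nM hNppA for 20 min before luminescence readout.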
# [9] = NS1 protein of Zika virus - qHTS assay to identify small molecule inhibitors in human HEK 293 cells (AID 1347053); further: nearly all actives have a fitted effect of over 55% in size
# In short: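 Inhibition of NS1 expression was scored in HEK 293 cells given compound 1 h ahead of MR766 virus (MOI = 0.5). Following 24 h at 37 C, two anti-NS1 antibodies generated a TR-FRET signal, scaled between uninfected and infected controls.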
# [10] = biological target: Atrial natriuretic peptide receptor 2 (Homo sapiens) (UniProt P20594); test: Natriuretic polypeptide receptor (hNpr2) antagonism - Pilot subtype selectivity assay (AID 1347050; calls by dose curve)
# Chain of Atrial natriuretic peptide receptor 2 (Homo sapiens) (P20594 whole entry, looked up): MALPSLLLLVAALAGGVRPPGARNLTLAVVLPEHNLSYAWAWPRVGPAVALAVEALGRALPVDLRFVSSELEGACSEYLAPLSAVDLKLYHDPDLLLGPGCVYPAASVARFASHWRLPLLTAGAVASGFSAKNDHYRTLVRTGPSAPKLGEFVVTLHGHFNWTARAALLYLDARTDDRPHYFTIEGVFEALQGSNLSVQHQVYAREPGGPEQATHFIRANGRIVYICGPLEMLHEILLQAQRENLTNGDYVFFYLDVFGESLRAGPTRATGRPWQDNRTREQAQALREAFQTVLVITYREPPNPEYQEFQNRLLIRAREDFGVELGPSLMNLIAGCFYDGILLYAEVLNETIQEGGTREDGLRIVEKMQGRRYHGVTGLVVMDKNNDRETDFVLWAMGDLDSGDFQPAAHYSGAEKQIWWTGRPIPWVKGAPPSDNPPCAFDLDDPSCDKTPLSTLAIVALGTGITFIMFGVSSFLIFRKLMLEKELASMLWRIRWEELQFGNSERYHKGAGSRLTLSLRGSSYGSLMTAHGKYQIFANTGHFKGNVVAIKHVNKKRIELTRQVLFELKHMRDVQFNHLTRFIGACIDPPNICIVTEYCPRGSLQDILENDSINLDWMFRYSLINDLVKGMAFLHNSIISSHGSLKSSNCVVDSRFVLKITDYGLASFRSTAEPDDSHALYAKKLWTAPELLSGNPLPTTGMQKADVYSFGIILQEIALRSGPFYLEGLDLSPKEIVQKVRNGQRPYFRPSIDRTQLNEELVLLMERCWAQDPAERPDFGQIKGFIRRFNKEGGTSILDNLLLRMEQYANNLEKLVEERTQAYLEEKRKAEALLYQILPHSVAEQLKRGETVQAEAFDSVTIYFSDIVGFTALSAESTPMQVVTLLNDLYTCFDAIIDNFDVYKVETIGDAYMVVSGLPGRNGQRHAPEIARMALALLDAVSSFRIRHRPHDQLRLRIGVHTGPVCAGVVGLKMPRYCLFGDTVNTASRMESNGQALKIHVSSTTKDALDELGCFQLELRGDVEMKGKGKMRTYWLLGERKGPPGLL
# In short: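 cGMP-sensor HEK293/hNpr2 cells; 2% GloSensor reagent 2 h RT; compounds 30 min; baseline luminescence read; 1 nM hNppC agonist 20 min RT; final luminescence read by CCD camera. Antagonism = reduced post-agonist signal.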
# [11] = qHTS profiling for inhibitors of Plasmodium falciparum (3D7) proliferation (AID 743322);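 further: infected erythrocytes exposed to compound for 72 h before lysis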; conditions: P. falciparum 3D7 proliferation; at 28.7 µM (top of the series) unless noted
# In short: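 Erythrocytes infected with P. falciparum (0.3% parasitemia, 2.5% hematocrit) incubated with compounds 72 h at 37 C, 5% CO2. Lysis with saponin/Triton buffer containing SYBR Green I, overnight at room temperature in the dark; DNA fluorescence (485/535 nm) normalised to 0.29 uM artemisinin and DMSO.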
# [12] = qHTS profiling for inhibitors of Plasmodium falciparum (DD2) proliferation (AID 743323; call rule not given here); conditions: lower = more inhibition; at 28.7 µM (top of the series) unless noted
# In short: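 Parasite DNA quantified by SYBR Green fluorescence (ex 485, em 535 nm) after saponin/Triton lysis and overnight dark incubation. Cultures: 0.3% parasitemia, 2.5% hematocrit, 72 h, 37 C; data scaled between DMSO and 0.29 uM artemisinin.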
# [13] = qHTS profiling for inhibitors of Plasmodium falciparum (HB3) proliferation (AID 743324); conditions: Plasmodium falciparum HB3 blood-stage proliferation; at 28.7 µM (top of the series)
# In short: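 P. falciparum HB3 grown in erythrocytes (0.3% parasitemia, 2.5% hematocrit final) with compound for 72 h at 37 C, 5% CO2. Parasite DNA detected by SYBR Green after saponin/triton lysis overnight; normalized to 0.29 uM artemisinin and DMSO.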
SMILES,outcome [1],outcome [2],Potency [3],Potency [4],outcome [5],Potency [6],Potency [7],Potency [8],outcome [9],Potency [10],remaining parasite growth % (stronger effect = lower value) [11],"activity, percent of control [12]","remaining proliferation (% of control), lower = more inhibition [13]"
CCCN1C[C@H](CSC)C[C@@H]2c3cccc4[nH]cc(c34)C[C@H]21,inactive,inactive,inactive,inactive,inactive,inactive,inactive,inactive,inactive,,,,
O=C(O)CN(CCN(CC(=O)O)CC(=O)O)CCN(CC(=O)O)CC(=O)O,inactive,inactive,inactive,inactive,,inactive,inactive,inactive,inactive,inactive,,,
NC/C=C/C(=O)O,inactive,inactive,inactive,inactive,,inactive,inactive,inactive,inactive,inactive,,,
CCn1ccnc1CC1COc2ccccc2O1 (stereo not given),inactive,inactive,inactive,inactive,,inactive,inactive,inactive,inactive,inactive,,,
CCCCCCCC/C=C\CCCCCCCC(=O)NCc1ccc(O)c(OC)c1,inactive,inactive,inactive,inactive,,inactive,inactive,inactive,inactive,inactive,,,
Cc1ccc(=O)n(-c2ccccc2)c1,inactive,inactive,inactive,inactive,,inactive,inactive,inactive,inactive,inactive,,,
CCCOc1ccccc1-c1nc2n[nH]nc2c(=O)[nH]1,inactive,inactive,inactive,inactive,,inactive,inactive,inactive,inactive,inactive,,,
CCO/C([O-])=N/c1c[n+](N2CCOCC2)no1,inactive,inactive,inactive,inactive,,inactive,inactive,inactive,inactive,inactive,,,
COC(=O)[C@@H](N)Cc1ccc(O)c(O)c1,inactive,inactive,inactive,inactive,,inactive,inactive,inactive,inactive,inactive,,,
NC1=NCC2c3ccccc3Cc3ccccc3N12 (stereo not given),inactive,inactive,inactive,inactive,,inactive,inactive,inactive,inactive,inactive,,,
Nc1nc(N)c2nc(-c3ccccc3)c(N)nc2n1,inactive,inactive,inactive,inactive,,inactive,inactive,inactive,inactive,inactive,,,
CNCCCN1c2ccccc2CCc2ccccc21,inactive,inactive,inactive,inactive,,inactive,inactive,inactive,inactive,,,,
Nc1c2c(nc3ccccc13)CCCC2O (stereo not given),inactive,inactive,inactive,inactive,,inactive,inactive,inactive,inactive,,,,
C[C@H](CS)C(=O)N1CCC[C@H]1C(=O)O,inactive,inactive,inactive,inactive,,inactive,inactive,inactive,inactive,,,,
O=C(O)CP(=O)(O)O,inactive,inactive,inactive,inactive,,inactive,inactive,inactive,inactive,,,,
NS(=O)(=O)c1cc2c(cc1Cl)NC(C1CC3C=CC1C3)NS2(=O)=O (stereo not given),inactive,inactive,inactive,inactive,,inactive,inactive,inactive,inactive,,,,
CCn1cc(C(=O)O)c(=O)c2cc3c(cc21)OCO3,inactive,inactive,inactive,inactive,,inactive,inactive,inactive,inactive,inactive,,,
C[C@]12CC[C@@H]3c4ccc(O)cc4C[C@@H](CCCCCCCCCS(=O)CCCC(F)(F)C(F)(F)F)[C@H]3[C@@H]1CC[C@@H]2O (stereo not given in full),inactive,inactive,inactive,inactive,,inactive,inactive,inactive,inactive,inactive,,,
O=C(O)CN(CCOCCOCCN(CC(=O)O)CC(=O)O)CC(=O)O,inactive,inactive,inactive,inactive,,inactive,inactive,inactive,inactive,,,,
COc1ccc([C@@H]2Sc3ccccc3N(CCN(C)C)C(=O)[C@@H]2OC(C)=O)cc1,inactive,inactive,inactive,inactive,,20.6 µM (active),inactive,inactive,inactive,inactive,,,
OCCN1CCN(CC/C=C2/c3ccccc3Sc3ccc(C(F)(F)F)cc32)CC1,inactive,inactive,inactive,inactive,,18.4 µM (active),,inactive,,inactive,,,
OC(CCN1CCCCC1)(c1ccccc1)C1CCCCC1 (stereo not given),inactive,inactive,inactive,inactive,,inactive,,inactive,inactive,,,,
CCN(CC)CC(=O)Nc1c(C)cccc1C,inactive,inactive,inactive,inactive,,inactive,inactive,inactive,inactive,,,,
COCC(=O)O[C@]1(CCN(C)CCCc2nc3ccccc3[nH]2)CCc2cc(F)ccc2[C@@H]1C(C)C,inactive,inactive,31.6 µM (active),14.6 µM (active),,2.31 µM (active),26.1 µM (active),inactive,inactive,,-2.7%,-0.639%,-1.39%
NCCCNCCSP(=O)(O)O,inactive,inactive,inactive,inactive,,inactive,inactive,inactive,inactive,,,,
